# Reference: PubChem BioAssay
# For part of these data: Entries with a potency or affinity are not part of this list. The source made the active and inactive calls.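 Rule for the calls, unless noted: active = dose curve with midpoint inside tested range, moderate steepness, plateau gap beyond fit error, low compound glow and bead-link interference; inactive = the rest.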
# Experiments:
# [1] = target: Cell division control protein 42 homolog (Homo sapiens) (UniProt P60953); assay: activated mutant Cdc42 GTP-binding inhibitors, dose response, biochemical, multiplex bead flow cytometry, Bodipy-FL-GTP (AID 1333;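 active = fitted half-maximal concentration within the tested dose range, moderate curve steepness, a statistically real signal drop, and little compound fluorescence or tag-binding interference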)
# Cell division control protein 42 homolog (Homo sapiens), sequence (P60953 whole entry, looked up): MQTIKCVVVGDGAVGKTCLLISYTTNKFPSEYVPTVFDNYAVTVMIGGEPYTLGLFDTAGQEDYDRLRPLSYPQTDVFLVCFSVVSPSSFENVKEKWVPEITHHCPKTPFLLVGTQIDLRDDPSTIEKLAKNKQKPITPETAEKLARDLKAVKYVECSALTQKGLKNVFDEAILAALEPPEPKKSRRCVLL
# [2] = target: Cell division control protein 42 homolog (Homo sapiens) (UniProt P60953); assay: wildtype Cdc42 GTP-binding inhibitors, dose response, biochemical, multiplex bead flow cytometry, Bodipy-FL-GTP (AID 1334;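 active = fitted half-maximal concentration within the tested range, moderate curve steepness, significant signal drop, and little compound fluorescence or bead-linkage interference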); conditions: bead-based flow cytometry, Bodipy-FL-GTP binding to GST-Cdc42; at 100 µM (top of the series) unless noted
# [3] = target: GTPase HRas (Homo sapiens) (UniProt P01112); assay: inhibitors of GTP binding to wildtype Ras, dose response, biochemical, multiplex bead flow cytometry (AID 1335;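 active = fitted half-maximal concentration within 10 nM to 100 µM, steepness 0.5 to 2, significant signal drop, low assay interference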); conditions: bead-based flow cytometry, Bodipy-GTP binding to GST-Ras; at 100 µM (top of the series) unless noted
# GTPase HRas (Homo sapiens), sequence (P01112 whole entry, looked up): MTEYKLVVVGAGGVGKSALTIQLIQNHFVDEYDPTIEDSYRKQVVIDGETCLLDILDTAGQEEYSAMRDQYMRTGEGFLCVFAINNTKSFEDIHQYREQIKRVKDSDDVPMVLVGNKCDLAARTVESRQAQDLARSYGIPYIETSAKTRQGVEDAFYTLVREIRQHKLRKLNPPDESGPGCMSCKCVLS
# [4] = test system: Ras-related protein Rab-7a (dog), GTP binding; assay: Rab7 GTP binding inhibitors, potency, dose response, biochemical, wildtype, multiplex bead flow cytometry (AID 1336; call rule not given here)
# [5] = target: Ras-related C3 botulinum toxin substrate 1 (Homo sapiens) (UniProt P63000); assay: wildtype Rac1 GTP binding inhibitors, dose response, biochemical, multiplex bead flow cytometry (AID 1340); conditions: GST-Rac1 beads, Bodipy-FL-GTP binding; at 100 µM (top of the series) unless noted
# [6] = target: GTPase HRas (Homo sapiens) (UniProt P01112); assay: activated Ras mutant GTP binding inhibitors, dose response, biochemical, multiplex bead flow cytometry (AID 1341;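 active = dose-response curve with midpoint inside the tested range, moderate steepness, significant amplitude and little compound fluorescence or bead-attachment interference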;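 note: GST-tagged constitutively activated Ras mutant immobilized on beads and multiplexed with other GTPases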)
Structure (SMILES),outcome [1],"fluorescence, percent of control (lower = inhibition) [2] [%]","GTP binding, percent of control [3] [%]",outcome [4],"GTP binding signal, raw median fluorescence (lower = inhibition) (MCF (arbitrary fluorescence units)) [5]",outcome [6]
CCOC(=O)c1ccc2ncc(-c3ccccc3)nc2c1,inactive,33.5,79.4,inactive,259,inactive
COc1ccc(-c2nnc(S/C(=C/c3ccc(Cl)cc3)C(=O)O)o2)cc1,inactive,35.8,81.6,inactive,218,inactive
O=c1[nH]c(N/N=C/c2ccc(O)cc2)nc2ccccc12,inactive,31.4,71,inactive,259,inactive
O=C(COc1ccccc1/C=C\c1[nH]c(=O)[nH]c(=O)c1[N+](=O)[O-])Nc1ccccc1,inactive,29.1,77.1,inactive,191,inactive
Nc1c(S(=O)(=O)c2cccc(Cl)c2)c2nc3ccccc3nc2n1/N=C/c1ccc(O)c(O)c1,inactive,54.4,91.7,inactive,99.4,inactive
COc1ccc(C(=O)C2CCCN(C(=O)c3cc4nc(C)cc(C)n4n3)C2)cc1F (stereo not given),inactive,41.4,95.1,inactive,274,inactive
Cc1cc2ccccn2c1C(=O)c1ccc(Cl)c([N+](=O)[O-])c1,inactive,38.8,86.1,inactive,216,inactive
CCOc1ccccc1CNCc1sc(C(=O)O)cc1C,inactive,59.6,79.1,inactive,33.1,inactive
COc1ccc(-c2nn3c(-c4ccccn4)nnc3s2)cc1OC,inactive,43,52.9,inactive,137,inactive
COc1ccc2c3c(cccc13)C(=O)N(O)C2=O,inactive,30.1,69.8,inactive,145,inactive
COc1ccc(-c2nn3c(-c4ccco4)nnc3s2)cc1OC,inactive,39.1,132,inactive,143,inactive
Oc1c(C=Nc2cccc3cccnc23)sc2ccccc12,inactive,93.4,177,inactive,199,inactive
Cc1ccc(Sc2nnc(-c3ccccc3)cc2C#N)cc1,inactive,104,178,inactive,185,inactive
CCc1c(C)nc2c(C#N)c[nH]n2c1=O,inactive,39,54.3,inactive,114,inactive
COc1cccc(N=Nc2c(N)[nH]n3c(=O)c4c(nc23)CCCC4)c1,inactive,29.6,66.9,inactive,151,inactive
COc1ccc(-c2cc(-c3ccccc3)c(C#N)c(=S)[nH]2)cc1,inactive,28.8,69.8,inactive,225,inactive
NS(=O)(=O)c1ccc(Nc2nc(-c3ccc(O)cc3O)cs2)cc1,inactive,25.1,67.8,inactive,152,inactive
Cn1c(N/N=C/c2ccccc2)nc2sc3c(c2c1=O)CCC3,inactive,71.9,117,inactive,123,inactive
O=C(CSc1nnc2c(n1)[nH]c1ccccc12)Nc1ccc(S(=O)(=O)Nc2ncccn2)cc1,inactive,33.3,72.8,inactive,148,inactive
O=C(O)c1ccc(COc2cccc(Cl)c2)o1,inactive,60.1,87,inactive,32.8,inactive

Structure (SMILES),outcome [1],"fluorescence, percent of control (lower = inhibition) [2] [%]","GTP binding, percent of control [3] [%]",outcome [4],"GTP binding signal, raw median fluorescence (lower = inhibition) (MCF (arbitrary fluorescence units)) [5]",outcome [6]
CCOC(=O)C1(Cc2ccccc2)CCCN(CCO)C1 (stereo not given),inactive,37.6,80.3,inactive,246,inactive
Clc1ccccc1-c1ccc(/C=N/Nc2nncc(-c3ccccc3)n2)o1,inactive,39,89.5,inactive,220,inactive
O=c1cc(N2CCc3ccccc3C2)[nH]c(=O)n1-c1ccc(Cl)cc1,inactive,43.6,92.9,inactive,267,inactive
CCn1cc(C(=O)OCC(=O)c2cc(C)n(-c3cccc(C(F)(F)F)c3)c2C)c(=O)c2ccc(C)nc21,inactive,37.1,57.8,inactive,137,inactive
COc1ccc(C(=O)Nc2cc(Cl)ccc2C(=O)O)cc1,inactive,30.8,75.6,inactive,272,inactive
Cn1c(=O)c2c(nc(N/N=C/c3ccco3)n2C)n(C)c1=O,inactive,31.1,69.2,inactive,165,inactive
CC(SC(=S)N(C)Cc1cccs1)C(=O)O (stereo not given),inactive,83.3,79.5,inactive,312,inactive
Clc1ccc(Cn2ncc3c(N4CCOCC4)ncnc32)cc1,inactive,50.5,66.4,inactive,209,inactive
O=C(Nc1nccs1)c1ccc(-c2cccc([N+](=O)[O-])c2)o1,inactive,31.6,72.4,inactive,181,inactive
COc1ccccc1OCCn1cc(C(=O)O)c2cccc(C)c21,inactive,50.6,200,inactive,55.9,inactive
Cc1ccc(/C=C2\SC(=S)N(C(Cc3ccccc3)C(=O)O)C2=O)cc1 (stereo not given),inactive,28.1,81.2,inactive,212,inactive
O=C(CSc1n[nH]c(=O)[nH]c1=O)N/N=C/c1ccccc1,inactive,49.5,61.4,inactive,197,inactive
O=c1[nH]c2sc3c(c2c2nncn12)CCCC3,inactive,23.4,59.2,inactive,103,inactive
Cc1nc2ccccn2c1-c1csc(Nc2cccc(O)c2)n1,inactive,35.4,80.4,inactive,216,inactive
CCOC(=O)c1cnc(SCc2ccc(C)cc2)nc1N,inactive,32,82.3,inactive,238,inactive
Oc1c(CN2CCOCC2)ccc2ccccc12,inactive,36.2,84.5,inactive,250,inactive
Cc1nc2c(-c3ccc(Cl)cc3)c(C)[nH]n2c(=O)c1Cc1ccccc1,inactive,34.5,75.9,inactive,158,inactive
O=C(CCc1ccccn1)N1CCCC(CNS(=O)(=O)c2cccs2)C1 (stereo not given),inactive,36.9,82.7,inactive,279,inactive
CCOc1ccccc1NC(=O)CSc1ccc2nnc(-c3cccnc3)n2n1,inactive,29.2,65.1,inactive,136,inactive
COc1ccccc1OCCn1cc(C(=O)O)c2ccc(Cl)cc21,inactive,57,201,inactive,61.4,inactive

Structure (SMILES),outcome [1],"fluorescence, percent of control (lower = inhibition) [2] [%]","GTP binding, percent of control [3] [%]",outcome [4],"GTP binding signal, raw median fluorescence (lower = inhibition) (MCF (arbitrary fluorescence units)) [5]",outcome [6]
N#CC(C#N)=C(Nc1ccc(F)cc1)SCc1cccc(Br)c1,inactive,45.8,61.7,inactive,181,inactive
O=C(O)c1cc([N+](=O)[O-])ccc1NCc1ccccc1,inactive,121,149,inactive,105,inactive
O=C(Nc1c(F)cccc1F)c1cnc(N2CCN(c3ccccn3)CC2)c2ccccc12,inactive,97,199,inactive,217,inactive
Cc1ccc(Nc2ncccc2C(=O)O)cc1,inactive,58.7,85.1,inactive,31.3,inactive
Cc1cc(C)cc(OCCSc2nc3ccccc3n2CC(=O)O)c1,inactive,58.4,87.4,inactive,31,inactive
c1ccc(CN2CCN(CCOCCOc3cccc4ccccc34)CC2)cc1,inactive,28.9,79,inactive,234,inactive
Cc1cc(C)n2nc(C(=O)Nc3ccc(S(=O)(=O)N4CCCC4)cc3)nc2n1,inactive,37,82.5,inactive,257,inactive
Cc1ccc(COc2ccsc2C(=O)O)cc1,inactive,99.7,115,inactive,82.4,inactive
Cc1ccc(OCc2ccc(C(=O)O)o2)cc1C,inactive,61.7,90.6,inactive,34.8,inactive
Cc1cc(N=NC(=O)c2ccccc2O)c2ccccc2c1O,inactive,36.1,85.2,inactive,243,inactive
C=CCOc1cccc(/C=N/NC(=O)CN(c2cc(Cl)ccc2OC)S(=O)(=O)c2ccc(C)c([N+](=O)[O-])c2)c1,inactive,50.3,56,inactive,0,inactive
O=C(O)c1ccccc1C(=O)OCc1ccc(F)cc1F,inactive,89.8,106,inactive,72.5,inactive
NC(=S)Nc1cccc2cc3ccccc3cc12,inactive,75.3,120,inactive,137,inactive
Cc1ccc2nc(CSc3nc(C)cc(C)c3C#N)[nH]c2c1,inactive,35.3,77.6,inactive,242,inactive
CCN=C1S/C(=C\c2ccc(OC)c(OCC)c2)C(=O)N1CC,inactive,50.8,60.4,inactive,213,inactive
CC(=O)Oc1cccc(C#CC(=O)c2ccc([N+](=O)[O-])cc2)c1,inactive,35.4,173,inactive,95.5,inactive
CCCCCCCCCCCC(=O)c1c(O)cccc1O,inactive,28.4,79.8,inactive,241,inactive
O=C(O)CC/C(=C\c1ccc(N2CCCC2)c([N+](=O)[O-])c1)c1nc2ccccc2s1,inactive,34.4,81.8,inactive,244,inactive
CCOC(=O)c1c(C)[nH]c(C)c1C(=O)COc1ncnc2cc([N+](=O)[O-])ccc12,inactive,33.9,76.2,inactive,186,inactive
CC(C)N(C)NC(=S)Nc1ccccc1,inactive,53.9,64.3,inactive,210,inactive
